hcDAF12 agonist: activates DAF-12 receptor from parasite H. contortus; HEK293 hcDAF-12 lit1-tk-luc reporter, luminescence; 0% DMSO, 100% Δ7-dafachronic acid; activation, % at 6.8 µM; actives 1.4% (n = 370,000);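 active means activation above the mean of all tested compounds plus 3 SD, cut at about 5.5% in these data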;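 further: 100% = response to 3 µM Δ7-dafachronic acid high control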
ssDAF12 agonist: S. stercoralis DAF-12 activation, primary screen; HEK293 ssDAF-12/GRIP1 lit1-tk-luc reporter, luminescence; % of 3 µM dafachronic acid response; activation, % at 6.8 µM; actives 1% (n = 370,000); AID 652126;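 active means activation above the mean over all tested compounds plus 3 SD, cut at about 0.9% in these data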;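 further: 0% = DMSO-only wells and 100% = 3 µM delta7-dafachronic acid wells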
hgDAF12 agonist: activates the H. glycines DAF-12 receptor ligand-binding domain | HEK293 GAL4-hgDAF12 UAS-luciferase reporter, agonist luminescence; normalized to butyrate control | activation, % at 6.8 µM | actives 1.8% (n = 370,000);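 active means activation above a cutoff set at the mean of all screened compounds plus 3 SD, cut at about 10% in these data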;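 further: 0% = DMSO wells and 100% = sodium butyrate wells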
DAX1 inh-1: NR0B1 (DAX1) inhibition | inhibition, % at 6.75 µM | P51843 | actives 0.99% (n = 340,000) | HEK293 Gal4-DAX1 luciferase reporter, luminescence;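 active means inhibition above the mean over all tested compounds plus 3 SD, cut at about 4.2% in these data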;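 further: 0% = DAX1-transfected cells with DMSO and 100% = empty-vector control cells with DMSO; inhibition shows as a rise in luminescence from relieved DAX1 repression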
Target sequence (P51843 207-470 limits assumed): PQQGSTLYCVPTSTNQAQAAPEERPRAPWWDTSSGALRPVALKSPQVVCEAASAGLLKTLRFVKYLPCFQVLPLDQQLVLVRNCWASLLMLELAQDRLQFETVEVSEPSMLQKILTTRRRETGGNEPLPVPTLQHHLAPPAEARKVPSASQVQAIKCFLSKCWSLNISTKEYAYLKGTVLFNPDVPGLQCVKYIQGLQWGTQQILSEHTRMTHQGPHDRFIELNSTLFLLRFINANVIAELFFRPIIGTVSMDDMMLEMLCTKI
DAX1 inh-2: blocks DAX1 repression of SF-1 activated StAR promoter. HEK293T StAR-luciferase reporter, SF-1/DAX-1 repression relief. inhibition, % at 6.8 µM. actives 1.1% (n = 370,000). AID 652010;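 active means inhibition above the mean over all tested compounds plus 3 SD, cut at about 3.6% in these data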;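 further: 0% = DAX-1 cells with DMSO and 100% = cells lacking DAX-1 with DMSO; higher inhibition means more luminescence from relief of DAX-1 repression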
LXR ag: activates human LXR-beta, counter-screen for hcDAF-12 agonists | HEK293 Gal4-LXR tk-luc reporter, luminescence, 24 h; normalized: DMSO 0%, positive control 100% | shares compounds with hcDAF12 agonist | AID 743027 | 3,400 tested, under 10 active | activation, % at 6.8 µM;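 active means mean percent activation of the reporter above a cutoff set as the average over tested compounds plus their standard deviation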
hcDAF12 ag: confirmation of H. contortus DAF-12 agonists; shares compounds with hcDAF12 agonist; HEK293 hcDAF-12 lit1-tk-luc reporter, luminescence; % of Δ7-dafachronic acid response; activation, % at 6.8 µM; actives 61% (n = 3,400); AID 743032;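 active means mean activation across triplicate tests above the threshold derived from the earlier primary screen, cut at about 5.5% in these data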;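 further: 0% = DMSO only wells and 100% = 3 µM Δ7-dafachronic acid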
hgDAF12 ag: hgDAF-12 agonism, confirmation assay; shares compounds with hgDAF12 agonist; HEK293 GAL4-hgDAF12 luciferase reporter, agonist mode; percent of butyrate response; activation, % at 6.8 µM; actives 80% (n = 3,300);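 active means mean activation over triplicate wells above the hit cutoff derived from the earlier primary screen, cut at about 11% in these data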;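 further: 0% = DMSO low control and 100% = 2 mM sodium butyrate high control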
LXR ag 2: activates human LXR-beta, counter-screen for DAF-12 agonists. shares compounds with hgDAF12 agonist. HEK293 Gal4-LXR luciferase reporter, 24 h. activation, % at 6.8 µM. 3,300 tested, under 10 active;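 active means mean activation of the triplicate above a set limit carried over from the primary screen, none filed active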
An asterisk follows results filed as active; x = not tested or not shown. Most compounds without a hit are left out; they make up all but 4.1% or so of the library.

SMILES	hcDAF12 agonist	ssDAF12 agonist	hgDAF12 agonist	DAX1 inh-1	DAX1 inh-2	LXR ag	hcDAF12 ag	hgDAF12 ag	LXR ag 2
O=C(CCCn1c(=O)[nH]c2cc(Cl)ccc2c1=O)NCCC1=CCCCC1	-1	-1	2	0	0	x	x	x	x
Cc1ccc(CN2CCCCC(NC(=O)c3ccccc3)C2=O)cc1 (stereo unspecified)	-3	0	-2	x	-1	x	x	x	x
CCOC(=O)c1csc(-c2sccc2Br)n1	7.0*	0.9*	16*	3	3	1	5.8*	16*	1
O=C(Nc1c(-c2ccccc2)nc2ncccn12)C1CC1	1	-1	-3	x	1	x	x	x	x
Nc1c(C(=O)N2CCOCC2)sc2nc3c(cc12)CCCC3	6.9*	0	14*	-3	3	1	7.1*	3	1
CCc1ccc(NC(=O)c2cc(C(C)C)on2)cc1	7.1*	0	15*	0	3	1	6.0*	19*	1
Cc1ccc(N/C=C(/C#N)c2ccsc2)cc1C	7.2*	1.5*	15*	3	2	1	8.1*	22*	1
O=C(CSc1nc2c(cnn2-c2cccc(Cl)c2)c(=O)[nH]1)NCCC1=CCCCC1	-1	-1	-3	1	-1	x	x	x	x
Cc1ccc(C(=O)N2CCN(c3ccc(NC(=O)c4cccnc4Cl)cc3)CC2)cc1	-3	-1	-1	-2	-1	x	x	x	x
CCCCNC(=O)c1ccc2nc(CC)c(N(CCC(C)C)CCN(C)C)n2c1	-2	-1	-1	x	0	x	x	x	x
Nc1ccc2cc3[nH]c4cc(N)ccc4c3nc2c1	19*	3.0*	35*	-1	-2	3.5*	15*	20*	1
Cc1ccc(C(=O)O/N=C(\N)c2ccccn2)cc1	-2	-2	-8	-3	-1	x	x	x	x
O=C(Nc1ccc2c(c1)OCO2)c1ccc2c(c1)OCO2	7.3*	2.1*	14*	-1	3	1	9.3*	15*	1
C[n+]1c(/C=C/c2ccc(O)cc2)ccc2ccccc21	5	-1	10	0	1	x	x	x	x
COc1ccc(C(=O)Nc2nnc(Cc3ccc(OC)c(OC)c3)s2)cc1	-1	-1	-2	2	0	x	x	x	x
COc1ccccc1C(=O)NNC(=O)c1ccccc1F	11*	1.5*	16*	1	3	1	11*	15*	1
O=C(NCc1ccccc1)N1CCC(c2nc3ccc(Cl)cc3[nH]2)CC1	-4	-2	-2	x	1	x	x	x	x
COc1ccc(NC(=S)Nc2ccccn2)cc1	11*	1.7*	15*	4	2	1	3	13*	1
N/C(=N\OC(=O)c1cc(Br)ccc1Cl)c1ccccn1	16*	3.8*	21*	2	3.7*	1	15*	23*	1
COc1cccc(NC2SC(=O)N(c3ccccc3)C2=O)c1 (stereo unspecified)	7.1*	0	14*	1	5.5*	0	3	11*	0
O=C(NCc1ccc(F)cc1)c1cnn2ccccc12	1	-1	16*	2	3	x	x	13*	1
O=C(/C=C/Nc1ccc(F)c(F)c1)c1cccs1	16*	1	15*	4	3	2	15*	23*	1
CCC[C@H]1[C@@H](NS(=O)(=O)c2ccccc2[N+](=O)[O-])CC[C@@]23CCCN2C(=O)CCC[C@@H]13	0	-2	1	x	x	x	x	x	x
Oc1ccc(-c2csc(-c3c[nH]c4ccccc34)n2)c(O)c1	8.3*	2.7*	14*	3	3	1	9.2*	17*	1
Cc1cccc(-n2ncc3c(N4CCC(C)CC4)ncnc32)c1	6.6*	0	24*	3	7.6*	2	6.2*	13*	1
SMILES	hcDAF12 agonist	ssDAF12 agonist	hgDAF12 agonist	DAX1 inh-1	DAX1 inh-2	LXR ag	hcDAF12 ag	hgDAF12 ag	LXR ag 2
Cc1ccc2nc(SCn3nnc4ccccc4c3=O)[nH]c2c1	9.8*	1.8*	24*	4	4.1*	1	10*	16*	1
COc1cc(OC)c2c(-c3cccc(-c4ccc(F)c(Cl)c4)c3)cc(=O)oc2c1	0	-1	0	1	2	x	x	x	x
O=C(NCC1COCCO1)C1CCN(S(=O)(=O)c2cccc3ccccc23)CC1 (stereo unspecified)	-1	-1	0	x	-1	x	x	x	x
C/C(N)=C(/C#N)C(=O)CSc1nc2ccc(C)cc2[nH]1	11*	1.4*	17*	2	4.3*	1	7.1*	16*	1
O=C(C1CCCN1S(=O)(=O)c1cccc2nsnc12)N1CCN(c2ccccc2)CC1 (stereo unspecified)	x	x	x	-1	x	x	x	x	x
CCCOc1ccc(-c2nc(OC)c3ccccc3n2)cc1	16*	2.6*	17*	1	4.1*	0	4	3	0
O=S1(=O)[C@H]2C[C@@H]3CC[C@]2(CN1Cc1cccc(F)c1)O3	-1	-1	2	3	-1	x	x	x	x
COC(=O)c1nn(-c2ccc(-c3ccccc3)cc2)cc1O	8.3*	1	14*	-3	4	2	8.2*	18*	1
Cc1ccsc1/C=N/Nc1nc2ccccc2[nH]1	9.9*	-1	14*	0	3.7*	1	5	14*	1
Brc1ccc(-c2noc(-c3ccccn3)n2)o1	10*	1.4*	20*	2	2	1	7.8*	21*	1
COC(=O)C1=C(C)NC(C)=C(C(=O)OC)C(N2C(=O)CCC2=O)C1 (stereo unspecified)	1	-1	2	x	-1	x	x	x	x
Cc1cc(C)nc(NS(=O)(=O)c2ccc(NC(=O)c3ccccc3C)cc2)n1	-1	-1	-3	1	0	x	x	x	x
COCCCNC(=O)Cn1nnc(-c2ccccc2NC(=O)c2ccccc2F)n1	-1	-2	-4	-1	-1	x	x	x	x
CC(=O)c1cc(-c2cc(C(=O)O)cc([N+](=O)[O-])c2)c(=O)n2c1CCC2	2	-1	1	x	0	x	x	x	x
Cc1ccc(-c2nc3nc4ccccc4nc3n2Cc2ccco2)cc1	11*	1.4*	16*	2	5.1*	1	8.8*	14*	1
